Compound activity as filed in PubChem.
This is a sample that favours compounds with a hit; in the whole collection about 7.9% have one here.
Hedgehog inh: blocks Sonic Hedgehog signaling; inhibition, % (test concentration not listed); 22,000 compounds, 2.1% hits; Shh-LIGHT2 Gli-luciferase reporter, 30 h;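 active = mean inhibition across valid replicates above about 65%, limit read from the data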;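 note: pathway switched on by Shh-conditioned medium diluted 1 in 25 in low serum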
MITF inhib: inhibitors of MITF | TRPM1 promoter luciferase, luminescence, 24 h | AID 2240 | 37,000 compounds, 0.28% hits | inhibition, % (test concentration not listed); in the data active = inhibition above about 85%;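 note: human melanocyte line stably carrying TRPM1 promoter luciferase reporter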
NOMO-1 viab: STK33 inhibitor candidate reducing NOMO-1 cell viability. inhibition, % (no concentration beside the values). 37,000 compounds, 7.5% hits. AID 2330. NOMO-1 AML viability, CellTiter-Glo luminescence, 72 h; in the data active = inhibition above about 80%
Of the large screens only hits and unclear results are named; the others gave an inactive call.

C[C@H]1CN([C@@H](C)CO)C(=O)c2cccc(NC(=O)Nc3ccc(C(F)(F)F)cc3)c2O[C@H]1CN(C)C(=O)Nc1ccccc1	NOMO-1 viab 103
COc1c(O)cc2c(c1O)C(=O)CC(c1ccccc1)O2 (stereo not given)	none
COc1ccc(NC(=O)Nc2ccc3c(c2)CC(=O)N([C@@H](C)CO)C[C@H](C)[C@H](CN(C)C)O3)cc1	none
CCC(Sc1nnnn1-c1ccccc1)C(=O)Nc1sc2c(c1C#N)CCCC2 (stereo not given)	Hedgehog inh 67.5
C[C@@H]1CN([C@H](C)CO)C(=O)c2cccc(NS(C)(=O)=O)c2O[C@@H]1CN(C)Cc1ccc(C(=O)Nc2ccccc2N)cc1	none (no result: Hedgehog inh)
C[C@@H]1CN([C@H](C)CO)C(=O)c2cccc(NC(=O)Nc3ccc(F)cc3)c2O[C@H]1CN(C)CC1CC1	none
O=S(=O)(CCSc1nc2ccccc2o1)c1nc2ccccc2s1	NOMO-1 viab 127 (no result: Hedgehog inh)
COc1ccc(NC(=O)CN(c2ccccc2Cl)S(C)(=O)=O)c(OC)c1	none (no result: Hedgehog inh)
C[C@@H]1CN([C@@H](C)CO)C(=O)c2cccc(NC(=O)c3ccc(-c4nccs4)cc3)c2O[C@H]1CN(C)CC1CCCCC1	NOMO-1 viab 109.3
C[C@H]1CN([C@@H](C)CO)C(=O)Cc2cc(NC(=O)NC3CCCCC3)ccc2O[C@@H]1CN(C)C(=O)Nc1cccc2ccccc12	none (no result: Hedgehog inh)
Cc1cc(C(=O)Nc2cccc3c2O[C@@H](CN(C)Cc2ccc4c(c2)OCO4)[C@@H](C)CN([C@H](C)CO)C3=O)n(C)n1	none
COC(=O)c1ccc(Cl)c(NC(=O)CSc2nc3c(c(C(F)(F)F)n2)CCCC3)c1	none (no result: Hedgehog inh)
C[C@H](CO)N1C[C@H](C)[C@H](CN(C)S(=O)(=O)c2ccc(Cl)cc2)Oc2c(NC(=O)c3ccc(-c4nccs4)cc3)cccc2C1=O	Hedgehog inh 94.6, NOMO-1 viab 84.0
C[C@H]1CN([C@@H](C)CO)C(=O)c2cccc(NC(=O)NC3CCCCC3)c2O[C@H]1CN(C)Cc1ccc(-c2ccccc2)cc1	none
COc1cc2ccc(=O)oc2cc1OCC=C(C)C	none (no result: MITF inhib, NOMO-1 viab)
Cc1noc(C)c1NC(=O)Nc1ccc2c(c1)CC(=O)N([C@@H](C)CO)C[C@H](C)[C@H](CN(C)Cc1ccc(Cl)c(Cl)c1)O2	NOMO-1 viab 114
C[C@@H]1CN([C@@H](C)CO)C(=O)c2cc(NS(=O)(=O)c3ccc(Cl)cc3)ccc2O[C@H]1CN(C)Cc1ccc(C(F)(F)F)cc1	NOMO-1 viab 107 (no result: Hedgehog inh)
COc1ccc(C(=O)Nc2ccc(Cc3ccc(NC(=O)c4ccc(OC)cc4)c(O)c3)cc2O)cc1	none (no result: Hedgehog inh)
Cn1c(N2C(=O)c3cccc4cccc(c34)C2=O)nc2ccccc21	Hedgehog inh 86
C[C@@H]1CN([C@@H](C)CO)C(=O)c2cc(NC(=O)NC3CCCCC3)ccc2O[C@@H]1CN(C)Cc1ccc(C(=O)Nc2ccccc2N)cc1	NOMO-1 viab 107.0 (no result: Hedgehog inh)
COc1ccc(NC(=O)N(C)C[C@@H]2Oc3c(NC(=O)NC4CCCCC4)cccc3C(=O)N([C@H](C)CO)C[C@@H]2C)cc1	none
COc1ccc(S(=O)(=O)N(C)C[C@@H]2Oc3ccc(NC(=O)Nc4ccc5c(c4)OCO5)cc3CC(=O)N([C@H](C)CO)C[C@H]2C)cc1	none
C[C@H]1CN([C@@H](C)CO)C(=O)c2cc(NC(=O)Cc3ccccc3)ccc2O[C@H]1CN(C)S(=O)(=O)c1ccc(Cl)cc1	none
Oc1cc(C2CCCCC2)cc(C2CCCCC2)c1	NOMO-1 viab 137.2 (no result: Hedgehog inh)
C[C@@H]1CN([C@H](C)CO)C(=O)c2cc(NC(=O)Cc3cn(C)c4ccccc34)ccc2O[C@H]1CN(C)Cc1ccccc1	none (no result: Hedgehog inh)
C[C@@H]1CN([C@@H](C)CO)C(=O)Cc2cc(NS(=O)(=O)c3ccc(F)cc3)ccc2O[C@@H]1CN(C)Cc1ccc(Cl)c(Cl)c1	NOMO-1 viab 96
Cc1ccc(S(=O)(=O)Nc2ccc3c(c2)C(=O)N([C@H](C)CO)C[C@@H](C)[C@H](CN(C)Cc2ccc(C(F)(F)F)cc2)O3)cc1	none
C[C@H](CO)N1C[C@H](C)[C@H](CN(C)S(=O)(=O)c2ccc(F)cc2)Oc2c(NC(=O)NC3CCCCC3)cccc2C1=O	Hedgehog inh 93.2
Cc1noc(C)c1NC(=O)Nc1cccc2c1O[C@H](CN(C)S(C)(=O)=O)[C@@H](C)CN([C@@H](C)CO)C2=O	none
C[C@H](CO)N1C[C@H](C)[C@H](CN(C)Cc2ccc(Cl)c(Cl)c2)Oc2c(NS(=O)(=O)c3ccc(Cl)cc3)cccc2C1=O	Hedgehog inh 90.2, NOMO-1 viab 109.1
C[C@@H]1CN([C@@H](C)CO)C(=O)c2cc(NS(C)(=O)=O)ccc2O[C@H]1CN(C)S(=O)(=O)c1ccc(Cl)cc1	none
